# Where “and” joins values, the source holds several entries; their conditions need not be identical. Equal values may be shown once. Inconclusive results are not listed. Entries that show only a call come without a potency. Calls of active or inactive are those of the source. Calls follow the shape of the dose curve; as a rule, active = well fitted curve in the direction sought with a large enough effect in the repeat runs; inconclusive = weak or mixed curves; inactive = no such curve, though single readings can be large; an effect the other way counts as inactive or inconclusive.
# Experiments:
# [1] = qHTS assay to identify small molecule antagonists of the retinoic acid receptor (RAR) signaling pathway (AID 1159552; also: nearly all actives have a fitted effect of over 50% in size; also: potency is read from the fitted curve at half-maximal effect)
# Summary of the method: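 RARE-luc C3RL4 cells; cpds + 1 uM (final) retinol, 6 hr, 37 C/5% CO2; luciferase reagent, 30 min RT, luminescence readout. Inhibitors of retinol-driven signal scored.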
# [2] = qHTS assay to identify small molecule agonists of the retinoic acid receptor (RAR) signaling pathway (AID 1159553); also: potency is read from the fitted curve at half-maximal effect
# Summary of the method: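 Activation of retinol signaling was monitored via a RARE luciferase reporter in C3RL4 cells. After 6 hr compound treatment at 37 C, detection reagent was added for 30 min at room temperature before luminescence reading.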
# [3] = qHTS assay to identify small molecule antagonists of the estrogen related receptor (ERR) signaling pathway from Tox21 library - cell viability counter screen (AID 1224834); also: nearly all actives have a fitted effect of over 30% in size; also: potency is read from the fitted curve at half-maximal effect
# Summary of the method: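 CellTiter-Fluor fluorescence measured; ERR cells; 17.5 h compound incubation at 37 C; 30 min reagent step.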
# [4] = target: Luciferin 4-monooxygenase (Photinus pyralis) (UniProt P08659); experiment: qHTS assay to identify small molecule inhibitors of firefly luciferase (AID 1224835); also: nearly all actives have a fitted effect of over 25% in size; also: potency is read from the fitted curve at half-maximal effect; as to activity change, negative = inhibition: series mostly up to about 120 µM
# Summary of the method: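 Inhibition of purified Photinus luciferase is measured by luminescence. Substrate levels (D-luciferin, ATP) sit at their KM values. Each compound is tested in a concentration series.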
# [5] = qHTS assay to identify small molecule antagonists of the estrogen related receptor (ERR) signaling pathway - cell viability counter screen (AID 1224818);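 also: series mostly up to about 46 µM; viability measured after 17.5 h of compound exposure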
# Summary of the method: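 In the same ERR cell assay, compound-treated wells (17.5 h, 37 C) were multiplexed with a fluorogenic viability reagent, CellTiter-Fluor, read after 30 min to flag cytotoxic substances.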
# [6] = qHTS assay to identify small molecule antagonists of the estrogen related receptor (ERR) signaling pathway (AID 1224819; also: nearly all actives have a fitted effect of over 50% in size; also: potency is read from the fitted curve at half-maximal effect;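 as to activity change, negative = inhibition: luminescence from an ERR-driven luciferase reporter measured with One-Glo reagent; series mostly up to about 46 µM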)
# Summary of the method: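 qHTS in ERR cells, 2,000/well, 1536 format. Cpd (DMSO) added after 6 h settle, 18 h 37 C. One-Glo luminescence, 30 min RT.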
# [7] = qHTS assay to identify small molecule agonists of the estrogen related receptor (ERR) signaling pathway (AID 1224820)
# Summary of the method: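 ERR reporter cell line (from NTP), 2,000 cells/well, incubated 6 h before compound addition, then 18 h at 37 C. Luminescence measured 30 min after One-Glo reagent at room temperature.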
# [8] = qHTS assay to identify small molecule agonists of the estrogen related receptor signaling pathway with the pleiotropic PPARgamma coactivator (PGC) (AID 1224823)
# Summary of the method: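 PGC/ERR reporter cells seeded 6 h, then exposed to compounds (23 nL in DMSO) for 18 h at 37 C. One-Glo luciferase luminescence read after 30 min at room temperature.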
# [9] = qHTS assay to identify small molecule antagonists of the estrogen related receptor signaling pathway with the pleiotropic PPARgamma coactivator (PGC) cell viability counter screen (AID 1224822; also: series mostly up to about 46 µM)
# Summary of the method: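 Compounds in DMSO, with positive and negative controls, were applied to PGC/ERR cells (2,000/well) and left 17.5 h at 37 C before CellTiter-Fluor detection.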
# Sequence of Luciferin 4-monooxygenase (Photinus pyralis) (P08659 whole entry, looked up): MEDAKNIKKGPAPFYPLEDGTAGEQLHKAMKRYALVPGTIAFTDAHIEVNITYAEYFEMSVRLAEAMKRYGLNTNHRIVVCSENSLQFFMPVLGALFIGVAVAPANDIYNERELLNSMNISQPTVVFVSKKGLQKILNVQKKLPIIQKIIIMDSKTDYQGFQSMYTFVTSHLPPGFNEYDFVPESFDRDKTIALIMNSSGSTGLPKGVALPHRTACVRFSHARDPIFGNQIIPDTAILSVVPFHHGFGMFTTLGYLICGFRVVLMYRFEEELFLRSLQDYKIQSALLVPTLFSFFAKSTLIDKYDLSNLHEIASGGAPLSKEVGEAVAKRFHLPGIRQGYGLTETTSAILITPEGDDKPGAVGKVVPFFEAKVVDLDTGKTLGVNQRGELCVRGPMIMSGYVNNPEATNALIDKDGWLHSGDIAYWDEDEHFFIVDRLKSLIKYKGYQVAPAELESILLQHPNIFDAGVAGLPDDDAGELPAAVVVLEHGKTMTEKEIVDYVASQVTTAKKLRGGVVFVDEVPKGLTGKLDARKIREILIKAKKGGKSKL
structure (smiles),measurement,setting,value
C[Si](C)(C)Cl,Potency,[1],inactive
same,Potency,[2],inactive
same,Potency,[3],inactive
same,Potency,[4],inactive
Cc1cc(Nc2ccc(O)cc2)ccc1N,Potency,[1],inactive
same,Potency,[2],inactive
same,Potency,[3],30.5 µM (active)
same,Potency,[4],63 µM (active)
CCCCCCCOC(=O)c1ccc(O)cc1,Potency,[1],inactive
same,Potency,[2],34.4 µM (active)
same,Potency,[4],71 µM (active)
CCN(CC)c1ccc(N)cc1,Potency,[1],inactive
same,Potency,[2],3.15 µM (active)
same,Potency,[3],28.1 µM (active)
same,Potency,[4],41 µM (active)
Cc1ccc2ccc3cccc4ccc1c2c34,Potency,[1],inactive
same,Potency,[2],inactive
same,Potency,[4],35.5 µM (active)
Cc1ccc(CCn2c3c(c4cc(Cl)ccc42)CN(C)CC3)cn1,Potency,[1],inactive
same,Potency,[2],inactive
same,Potency,[4],inactive
CCCCCCCCCCCCOC(=O)c1cc(O)c(O)c(O)c1,Potency,[1],inactive
same,Potency,[2],172 nM (active) and 386 nM (active)
same,Potency,[3],60.9 µM (active) and 27.3 µM (active)
same,Potency,[4],inactive
CC(C)(C)C1=CC(=O)C=C(C(C)(C)C)C1=O,Potency,[1],inactive
same,Potency,[2],inactive
same,Potency,[4],inactive
O=C(c1ccccc1)c1cc(Cl)ccc1O,Potency,[1],inactive
same,Potency,[2],inactive
same,Potency,[3],inactive
same,Potency,[4],inactive
SCCCCCCCCS,Potency,[1],inactive
same,Potency,[2],inactive
same,Potency,[3],inactive
same,Potency,[4],inactive
CCCCCCCCCCCCCCCC,Potency,[1],inactive
same,Potency,[2],inactive
same,Potency,[3],inactive
same,Potency,[4],inactive
COc1ccc(-n2nc(CCC(=O)N(C)O)cc2-c2ccc(Cl)cc2)cc1,Potency,[1],inactive
same,Potency,[2],inactive
same,Potency,[3],26.6 µM (active)
same,Potency,[4],inactive
CC(C)c1ccc(O)c(C(C)C)c1,Potency,[1],inactive
same,Potency,[2],inactive
same,Potency,[3],inactive
same,Potency,[4],inactive
O=C(O)CC(=O)O,Potency,[1],inactive
same,Potency,[2],inactive
same,Potency,[3],inactive
same,Potency,[4],inactive
CCCC(CC)CCCCCCCN (stereo not drawn),Potency,[1],inactive
same,Potency,[2],inactive
same,Potency,[4],inactive
COc1cc(C=C2CCC/C(=C\c3ccc(O)c(OC)c3)C2=O)ccc1O,Potency,[1],inactive
same,Potency,[2],13.3 µM (active)
same,Potency,[3],13.3 µM (active)
same,Potency,[4],30.9 µM (active)
COC(=O)[C@]1(C)CCC[C@@]2(C)[C@H]1CC=C1C=C(C(C)C)CC[C@@H]12,Potency,[1],inactive
same,Potency,[2],inactive
same,Potency,[3],inactive
same,Potency,[4],inactive
CC1=C(/C=C/C(C)=C/C=C/C(C)=C\C=O)C(C)(C)CCC1,Potency,[1],inactive
same,Potency,[2],1.63 µM (active)
same,Potency,[3],51.6 µM (active)
same,Potency,[4],inactive
NC(=O)c1ccccc1N,Potency,[1],inactive
same,Potency,[2],inactive
same,Potency,[3],inactive
same,Potency,[4],inactive
O=C1c2c(O)ccc(O)c2C(=O)c2c(NCCNCCO)ccc(NCCNCCO)c21,Potency,[1],0.119 µM (active)
same,Potency,[5],inactive
same,Potency,[6],1.44 µM (active)
same,outcome,[7],inactive
same,outcome,[8],inactive
same,Potency,[3],3.35 µM (active)
COc1cc(C(C)C)c2c(c1)S(=O)(=O)N(COc1cc(=O)n3cccc(OCCN4CCCCC4)c3n1)C2=O,"activity, negative = inhibition",[1],1.67% [at 19 µM] (inactive)
same,Potency,[2],inactive
same,"activity change, negative = inhibition",[4],-3.11% [at 23.6 µM] (inactive)
C=C1C(C)(C)[C@@]2(Cl)C(Cl)[C@]1(Cl)C(Cl)(Cl)C2(Cl)Cl (stereo partly drawn),Potency,[1],60 µM (active)
same,Potency,[2],inactive
same,Potency,[3],67.3 µM (active)
same,Potency,[4],inactive
O=C1Nc2ccc(Cl)cc2[C@@](C#CC2CC2)(C(F)(F)F)O1,Potency,[1],29.8 µM (active)
same,Potency,[2],inactive
same,Potency,[4],inactive
Cc1nc(Nc2ncc(C(=O)Nc3c(C)cccc3Cl)s2)cc(N2CCN(CCO)CC2)n1,Potency,[1],16.8 µM (active)
same,Potency,[2],inactive
same,Potency,[3],13.3 µM (active)
same,Potency,[4],inactive
COC(=O)CC#N,Potency,[1],inactive
same,Potency,[2],inactive
same,Potency,[3],inactive
same,Potency,[4],inactive
CCCCCCOc1ccc(O)cc1,Potency,[1],inactive
same,Potency,[2],0.611 µM (active)
same,Potency,[3],27.3 µM (active)
same,Potency,[4],35.6 µM (active)
O=C(Nc1ccc(Cl)cc1)Nc1ccc(Cl)c(C(F)(F)F)c1,Potency,[1],23.7 µM (active)
same,Potency,[2],inactive
same,Potency,[3],11.9 µM (active)
same,Potency,[4],34.7 µM (active)
ClC/C=C\CCl,Potency,[1],inactive
same,Potency,[2],inactive
same,Potency,[3],inactive
same,Potency,[4],inactive
O=S(=O)(O)CCCN1CCOCC1,Potency,[1],inactive
same,Potency,[2],inactive
same,Potency,[3],inactive
same,Potency,[4],inactive
CCN(CC)CCSC(=O)C(c1ccccc1)c1ccccc1,Potency,[1],26.6 µM (active)
same,Potency,[2],inactive
same,Potency,[3],inactive
same,Potency,[4],inactive
CCN1CCN(c2cc(-c3ccc(F)cc3)c3c(n2)CCCCCC3)CC1,"activity, negative = inhibition",[1],9.21% [at 19 µM] (inactive)
same,Potency,[2],inactive
same,"viability change, negative = cytotoxic",[3],0.165% [at 19 µM] (inactive)
same,"activity change, negative = inhibition",[4],-0.963% [at 23.6 µM] (inactive)
CN(C)c1ccc(N=Nc2ccccc2C(=O)O)cc1,Potency,[1],inactive
same,Potency,[2],1.09 µM (active)
same,Potency,[3],48.6 µM (active)
same,Potency,[4],3.17 µM (active)
C/C=C/C(=O)Oc1c(CCCCCC(C)C)cc([N+](=O)[O-])cc1[N+](=O)[O-],Potency,[1],17.2 µM (active)
same,Potency,[2],inactive
same,Potency,[3],24.3 µM (active)
same,Potency,[4],inactive
CCCCCCCC/C=C\CCCCCCCC(=O)NCc1ccc(O)c(OC)c1,Potency,[1],inactive
same,Potency,[5],inactive
same,Potency,[6],inactive
same,outcome,[7],inactive
same,Potency,[9],inactive
same,outcome,[8],inactive
same,Potency,[4],inactive
C=CC(=O)OCCOCC(CC)(COCCOC(=O)C=C)COCCOC(=O)C=C,Potency,[1],31.9 µM (active)
same,Potency,[2],7.14 µM (active)
same,Potency,[3],16 µM (active)
same,Potency,[4],inactive

# — PubChem BioAssay (Tox21)
